Positions count from the first letter of the chain named.
How the values were obtained:
Test in all cases: protein-binding microarray (PBM); PBM: ~300 nM protein, 6 mM HEPES pH 7.8, 80 mM KCl, 0.5 mM EDTA, 0.5 mM EGTA, 6% glycerol, 35 ng/ul poly-dIdC, 1% milk, 1 h, room temperature; Ap Aiptasia and Nv Nematostella (sea anemones) / Co Capsaspora / Aq Amphimedon (sponge) / Dm Drosophila / Hu human; RHD is the Rel homology domain; high values mean tight binding
Settings in all cases: dsDNA, one strand shown
GST-Ap-NF-kB RHD = target: T1, GST-Ap-NF-kB RHD (Exaiptasia pallida (Aiptasia), UniProt A0A913YAJ5 2-422)
T1 sequence: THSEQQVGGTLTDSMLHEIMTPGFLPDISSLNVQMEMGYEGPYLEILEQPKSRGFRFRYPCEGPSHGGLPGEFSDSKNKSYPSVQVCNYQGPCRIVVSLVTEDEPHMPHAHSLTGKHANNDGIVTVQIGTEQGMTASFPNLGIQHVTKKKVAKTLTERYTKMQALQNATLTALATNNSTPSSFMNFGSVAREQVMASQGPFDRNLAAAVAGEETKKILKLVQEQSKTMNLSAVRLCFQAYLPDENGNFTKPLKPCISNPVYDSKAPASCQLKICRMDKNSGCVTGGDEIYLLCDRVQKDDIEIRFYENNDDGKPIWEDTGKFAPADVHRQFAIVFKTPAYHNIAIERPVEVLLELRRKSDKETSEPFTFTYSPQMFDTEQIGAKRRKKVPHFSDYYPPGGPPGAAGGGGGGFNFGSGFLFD

[1] = target: T2, GST-Nv-NF-kB (Cys allele) (Nematostella vectensis, UniProt E5G601 2-411)
T2 sequence: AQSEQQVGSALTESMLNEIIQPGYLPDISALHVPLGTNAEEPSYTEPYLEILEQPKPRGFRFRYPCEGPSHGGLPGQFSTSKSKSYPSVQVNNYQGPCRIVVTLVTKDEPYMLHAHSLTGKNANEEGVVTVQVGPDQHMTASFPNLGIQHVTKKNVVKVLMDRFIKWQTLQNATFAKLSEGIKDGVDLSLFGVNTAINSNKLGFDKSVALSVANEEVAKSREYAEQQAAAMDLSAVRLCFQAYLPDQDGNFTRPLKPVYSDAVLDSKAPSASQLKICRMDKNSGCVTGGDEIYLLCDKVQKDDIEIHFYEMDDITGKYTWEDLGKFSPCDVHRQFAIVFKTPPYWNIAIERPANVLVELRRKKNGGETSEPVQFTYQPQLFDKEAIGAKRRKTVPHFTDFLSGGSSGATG

[2] = target: T3, GST-Nv-NF-kB (Ser allele) (Nematostella vectensis, UniProt A7UNT2 2-411)
T3 sequence: T2 sequence with Q21R, C66S, S207N, E215Q, V217A, E225K, A268E, D399E

GST-Co-NF-kB = target: T4, GST-Co-NF-kB (Capsaspora owczarzaki, UniProt F1ARL5 200-546)
T4 sequence: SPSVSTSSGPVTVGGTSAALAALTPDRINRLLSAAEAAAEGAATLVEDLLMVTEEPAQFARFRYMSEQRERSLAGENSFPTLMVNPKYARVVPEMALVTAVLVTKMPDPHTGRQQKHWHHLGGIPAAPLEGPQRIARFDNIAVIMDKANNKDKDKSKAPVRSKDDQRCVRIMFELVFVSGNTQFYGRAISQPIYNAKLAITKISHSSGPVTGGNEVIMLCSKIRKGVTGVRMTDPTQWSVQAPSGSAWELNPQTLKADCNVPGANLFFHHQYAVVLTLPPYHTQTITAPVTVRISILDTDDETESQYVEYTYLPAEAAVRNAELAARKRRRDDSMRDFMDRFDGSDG

GST-Dm-Relish = target: T5, GST-Dm-Relish (Drosophila melanogaster, UniProt Q94527 99-473)
T5 sequence: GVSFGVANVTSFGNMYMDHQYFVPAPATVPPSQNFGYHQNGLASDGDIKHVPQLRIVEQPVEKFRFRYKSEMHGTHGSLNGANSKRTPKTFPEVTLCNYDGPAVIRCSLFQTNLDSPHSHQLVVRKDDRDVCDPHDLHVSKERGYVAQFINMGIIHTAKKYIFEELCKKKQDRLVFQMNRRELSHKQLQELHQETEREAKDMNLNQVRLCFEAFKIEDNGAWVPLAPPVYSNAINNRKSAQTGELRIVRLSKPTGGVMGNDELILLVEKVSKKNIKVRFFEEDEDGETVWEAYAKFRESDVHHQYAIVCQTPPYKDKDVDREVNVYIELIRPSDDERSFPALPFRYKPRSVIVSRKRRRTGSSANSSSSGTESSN

GST-Aq-NF-kB = target: T6, GST-Aq-NF-kB (Amphimedon queenslandica, UniProt A9Y5G7 2-389)
T6 sequence: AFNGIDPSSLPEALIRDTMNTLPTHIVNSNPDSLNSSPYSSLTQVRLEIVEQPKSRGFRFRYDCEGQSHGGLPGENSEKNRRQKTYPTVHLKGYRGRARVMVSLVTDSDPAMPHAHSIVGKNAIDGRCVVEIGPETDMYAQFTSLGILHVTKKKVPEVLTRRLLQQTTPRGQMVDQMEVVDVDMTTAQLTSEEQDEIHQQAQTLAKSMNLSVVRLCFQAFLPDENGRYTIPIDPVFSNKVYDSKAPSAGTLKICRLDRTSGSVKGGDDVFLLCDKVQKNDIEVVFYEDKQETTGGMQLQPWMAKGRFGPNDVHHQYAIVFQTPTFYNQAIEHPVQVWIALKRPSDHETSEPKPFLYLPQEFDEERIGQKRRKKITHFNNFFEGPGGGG

Sequence: CCGATTAACATCAGATTATCCCCTGATGTTAATCGGGTCTTGATTCGCTTGACGCTGCTG
- binding signal (GST-Ap-NF-kB RHD): 5.35 z-score
- binding signal [1]: 6.05 z-score
- binding signal [2]: 6.87 z-score
- binding signal (GST-Co-NF-kB): 5.37 z-score
- binding signal (GST-Dm-Relish): 2.63 z-score
- binding signal (GST-Aq-NF-kB): 4.98 z-score

Sequence: CCGATTAACATCAGGGAAGTACATGATGTTAATCGGGTCTTGATTCGCTTGACGCTGCTG
- binding signal (GST-Ap-NF-kB RHD): 1.18 z-score
- binding signal [1]: 1.34 z-score
- binding signal [2]: 1.35 z-score
- binding signal (GST-Co-NF-kB): 1.54 z-score
- binding signal (GST-Dm-Relish): 9.23 z-score
- binding signal (GST-Aq-NF-kB): 2.86 z-score

Sequence: CCGATTAACATCAGGGGATAATATGATGTTAATCGGGTCTTGATTCGCTTGACGCTGCTG
- binding signal (GST-Ap-NF-kB RHD): 5.41 z-score
- binding signal [1]: 5.47 z-score
- binding signal [2]: 7.02 z-score
- binding signal (GST-Co-NF-kB): 5.65 z-score
- binding signal (GST-Dm-Relish): 2.58 z-score
- binding signal (GST-Aq-NF-kB): 4.59 z-score

Sequence: CCGATTAACATCAAGAGTTCCCCTGATGTTAATCGGGTCTTGATTCGCTTGACGCTGCTG
- binding signal (GST-Ap-NF-kB RHD): 7.18 z-score
- binding signal [1]: 7.2 z-score
- binding signal [2]: 7.72 z-score
- binding signal (GST-Co-NF-kB): 6.55 z-score
- binding signal (GST-Dm-Relish): 7.58 z-score
- binding signal (GST-Aq-NF-kB): 5.77 z-score

Sequence: CCGATTAACATCAGGGGATTAAATGATGTTAATCGGGTCTTGATTCGCTTGACGCTGCTG
- binding signal (GST-Ap-NF-kB RHD): 4.91 z-score
- binding signal [1]: 6.29 z-score
- binding signal [2]: 7.01 z-score
- binding signal (GST-Co-NF-kB): 3.71 z-score
- binding signal (GST-Dm-Relish): 5.28 z-score
- binding signal (GST-Aq-NF-kB): 5.21 z-score

Sequence: CCGATTAACATCAACATTTTCCCTGATGTTAATCGGGTCTTGATTCGCTTGACGCTGCTG
- binding signal (GST-Ap-NF-kB RHD): 3.52 z-score
- binding signal [1]: 5.79 z-score
- binding signal [2]: 8.32 z-score
- binding signal (GST-Co-NF-kB): 4.91 z-score
- binding signal (GST-Dm-Relish): 1.62 z-score
- binding signal (GST-Aq-NF-kB): 3.41 z-score

Source: publication PMC5700166
